The campaign covered roughly 1,000 compounds. About 200 (20%) were called active. These entries were drawn from the full list. Results with a measured potency or affinity are listed apart. A number with no mark means an inactive call. No stated cut-off is given here; in the data, active means inhibition above about 55%; inactive means the rest.
target: Dual specificity protein phosphatase 3 (Homo sapiens) (UniProt P51452); assay: VHR1 phosphatase inhibitors, biochemical (AID 1878); details: recombinant VHR phosphatase, fluorogenic substrate; at 13.3 µM; stronger effect = higher value
Sequence (P51452 whole entry, looked up): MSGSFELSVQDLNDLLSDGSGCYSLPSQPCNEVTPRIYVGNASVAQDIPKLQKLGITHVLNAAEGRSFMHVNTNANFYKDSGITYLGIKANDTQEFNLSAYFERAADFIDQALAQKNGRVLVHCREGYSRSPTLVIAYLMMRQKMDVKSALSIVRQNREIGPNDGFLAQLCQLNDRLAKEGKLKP

Question: With `O=P(Cc1ccccc1)(c1ccccc1)c1ccccc1` as the molecule, how does the inhibition read?
Answer: 6.2%

Question: `COc1ccc(/C=N/N=C2/NC(=O)C(CC(=O)O)S2)cc1OCc1ccc(Cl)cc1Cl` (stereo not given) was tested. Which inhibition did it give?
Answer: 95.9% (active)

Question: For `CCC(N)Cc1c[nH]c2ccccc12` (stereo not given), which inhibition is on record?
Answer: 14.4%

Question: `CCCn1c(C(O)c2ccc(OC)c(OC)c2)nc2ccccc21` (stereo not given) was tested. Which inhibition did it give?
Answer: 7%

Question: With `CC1(C)CC(NS(=O)(=O)c2ccc(C(C)(C)C)cc2)CC(C)(C)N1` as the molecule, how does the inhibition read?
Answer: 6.7%

Question: For `c1cncc(-c2nc(-c3ccc4c(c3)OCCO4)cs2)c1`, which inhibition is on record?
Answer: -10.9%

Question: How did the inhibition turn out when `C=CCn1c(SCC(=O)c2c(C)[nH]c3ccccc23)nnc1-c1ccncc1` was run?
Answer: 35.6%

Question: With `Cc1ccc(NC(=O)CCS(=O)(=O)c2ccc3c(c2)NC(=O)C(C)S3)nc1` (stereo not given) as the molecule, how does the inhibition read?
Answer: -1.8%

Question: How did the inhibition turn out when `CC(=O)Nc1cccc(C(=O)NC(C)c2ccc(-n3ccnc3)cc2)c1` (stereo not given) was run?
Answer: 1.8%

Question: With `O=C(NCCCN1CCCCC1)c1ccc(CS(=O)c2ccc(Cl)cc2)o1` (stereo not given) as the molecule, how does the inhibition read?
Answer: -3.5%

Question: `N#C/C(=C\c1ccc(OCc2ccc(Br)cc2)cc1)C(=O)Nc1cccc(C(=O)O)c1` was tested. Which inhibition did it give?
Answer: 87.5% (active)

Question: Which inhibition does the source give for `CCN(CC)CCCNC(=O)c1cn(C)c2ccc(S(=O)(=O)N(C)C3CCCCC3)cc2c1=O` here?
Answer: -8.9%

Question: Which inhibition does the source give for `Cc1cc(OCc2cc(C(=O)N(C)CCCN3CCOCC3)no2)cc(C)c1Cl` here?
Answer: -10.5%

Question: For `CN(CCCNC(=O)c1ccccc1F)CCCNC(=O)c1ccccc1F`, which inhibition is on record?
Answer: 15.1%

Question: Which inhibition does the source give for `CN1CCN(c2nc(-c3ccccc3Cl)nc3ccccc23)CC1` here?
Answer: 5.7%

Question: `CCCC(=O)Nc1ccc(S(=O)(=O)N2CCOCC2)cc1` was tested. Which inhibition did it give?
Answer: -5.6%

Question: With `C/C(=N\NC(=O)c1cc(O)cc(O)c1)c1ccc(NC(=O)Cc2ccccc2)cc1` as the molecule, how does the inhibition read?
Answer: 96.6% (active)

Question: Which inhibition does the source give for `CCc1nn(CC(=O)NCCCN(C)C2CCCCC2)c(=O)c2cc3occc3n12` here?
Answer: 7.4%

Question: For `Cc1ccc(NC(=O)CCC(=O)c2ccc(Br)cc2)cc1`, which inhibition is on record?
Answer: 8.7%

Question: For `Cc1cccc(NC(=O)c2cc(-c3ccc(C)c(C)c3O)n[nH]2)c1`, which inhibition is on record?
Answer: 8.4%

Question: With `CCc1ccccc1NC(=O)C1CCCN1S(=O)(=O)c1ccc(-c2ccc(=O)[nH]n2)s1` (stereo not given) as the molecule, how does the inhibition read?
Answer: -1.8%

Question: With `COC(=O)CCCC(=O)N1CCC(n2nccc2NC(=O)CCOc2ccccc2)CC1` as the molecule, how does the inhibition read?
Answer: 7.4%

Question: For `COc1cccc(-c2nc(CS(=O)(=O)CC(=O)N3CCCCC3)c(C)o2)c1`, which inhibition is on record?
Answer: -1%

Question: For `Cc1cc(Br)c(S(=O)(=O)NCc2cccnc2)cc1C`, which inhibition is on record?
Answer: 5.2%

Question: For `C[C@]12CCC3=C4CCC(=O)C=C4CC[C@H]3C1CC[C@@H]2O` (stereo not given in full), which inhibition is on record?
Answer: 14.2%

Question: `Cc1ccc(-c2nc3ccccc3s2)cc1NC(=O)c1cc(-n2cnnc2)ccc1Cl` was tested. Which inhibition did it give?
Answer: 63.4% (active)

Question: How did the inhibition turn out when `Cn1c(SCC(=O)Nc2ccc(N3CCOCC3)cc2)nnc1-c1ccco1` was run?
Answer: 1%

Question: How did the inhibition turn out when `N=C1/C(=C/c2ccc(-c3cccc(C(=O)O)c3)o2)C(=O)N=C2SC=C(c3ccccc3)N12` was run?
Answer: 79.5% (active)

Question: Which inhibition does the source give for `CCCCn1nc(NC(=O)CC(C)C)c2cc3cc(OC)ccc3nc21` here?
Answer: 2.1%

Question: `CCOc1ccc(CNS(=O)(=O)c2cc(CN3C(=O)c4cccnc4C3=O)ccc2OC)cc1` was tested. Which inhibition did it give?
Answer: -2.7%

Question: How did the inhibition turn out when `CN(c1ccc(C(=O)N2CCCCC2)cc1)S(C)(=O)=O` was run?
Answer: 27%

Question: For `Cn1cc(Cl)c(C(=O)Nc2nccs2)n1`, which inhibition is on record?
Answer: 25.2%

Question: With `Cc1cc(O)c(C=Nc2ccc(N3CCOCC3)cc2)c(C)c1Cl` as the molecule, how does the inhibition read?
Answer: 0.1%

Question: Which inhibition does the source give for `CCOC(=O)c1c(C)[nH]c(C)c1S(=O)(=O)NC1CCN(C(=O)OCC)CC1` here?
Answer: -2%

Question: Which inhibition does the source give for `Cc1ccc(CNc2ccc(N3CCOCC3)c(Cl)c2)cc1` here?
Answer: 8%

Question: `COc1ccc(NC(=O)Cc2nnc(SCC(=O)NC3CCCC3)n2C)cc1` was tested. Which inhibition did it give?
Answer: -4.1%

Question: How did the inhibition turn out when `CC1Sc2ccc(S(=O)(=O)CCC(=O)N(C)Cc3ccco3)cc2NC1=O` (stereo not given) was run?
Answer: -2.5%

Question: `NC(=O)NC(=O)C(Nc1ccc(N2CCCCC2)cc1)c1ccccc1` (stereo not given) was tested. Which inhibition did it give?
Answer: 3.2%

Question: `Cc1ccc(NC(=O)CN2C(=O)S/C(=C\c3ccc(-c4cccc(C(=O)O)c4C)o3)C2=O)cc1C` was tested. Which inhibition did it give?
Answer: 84.7% (active)

Question: With `COc1ccccc1N1CCN(S(=O)(=O)c2ccc3c(c2)CC(C)N3C(C)=O)CC1` (stereo not given) as the molecule, how does the inhibition read?
Answer: 2.4%

Question: For `O=C(CSc1nc2ncccc2[nH]1)NCc1ccco1`, which inhibition is on record?
Answer: 17.8%

Question: With `Cc1ccc(C(=O)O)cc1-c1ccc(/C=C2\SC(=O)N(CC(=O)Nc3ccccc3)C2=O)o1` as the molecule, how does the inhibition read?
Answer: 45.6%

Question: How did the inhibition turn out when `O=C(O)CCN1C(=O)/C(=C2\C(=O)N(Cc3ccc(F)cc3)c3ccccc32)SC1=S` was run?
Answer: 92.9% (active)

Question: With `COc1cc(-c2c(NC(=O)c3ccco3)oc3ccccc3c2=O)cc(OC)c1OC` as the molecule, how does the inhibition read?
Answer: -9.9%

Question: `CCc1ccc(CN(C)C(=O)c2ccc3c(c2)OCCO3)cc1` was tested. Which inhibition did it give?
Answer: 11.2%

Question: Which inhibition does the source give for `Cc1nc2cc(NC(=O)c3ccc(Cl)cc3)ccc2n1C` here?
Answer: -9.5%

Question: `COc1ccc(Nc2nccc(-c3ccc(C#N)cc3)n2)cc1` was tested. Which inhibition did it give?
Answer: -0.6%

Question: `O=C(NC1=NN(c2ccccc2)CC1)Nc1ccccc1F` was tested. Which inhibition did it give?
Answer: -3.5%

Question: How did the inhibition turn out when `COc1ccc(C(=O)OC2CC[C@@]3(C)C4CCC5[C@]6(O)CC(O)[C@@]7(O)C(CN8CC(C)CCC8[C@@]7(C)O)[C@]6(O)C[C@@]53O[C@]24O)cc1OC` (stereo not given in full) was run?
Answer: -10.1%

Question: For `O=C(NC1CC2CCC(C1)N2Cc1ccccc1)c1ccccc1Br` (stereo not given), which inhibition is on record?
Answer: -2.7%

Question: Which inhibition does the source give for `CCOc1ccc(-c2cc(C(=O)NCCCN3CCCC3)c3ccccc3n2)cc1` here?
Answer: -16.4%

Question: Which inhibition does the source give for `Cc1ccccc1NC(=O)CN1C(=O)N/C(=C\c2ccccc2OCc2ccc(C(=O)O)cc2)C1=O` here?
Answer: 84.1% (active)

Question: For `COc1ccc(C(=O)/C=C2/C(=O)Nc3ccccc32)cc1OC`, which inhibition is on record?
Answer: 13.2%

Question: With `CCCCCCC(=O)Nc1nc(C)c(-c2csc(Nc3cc(OC)ccc3OC)n2)s1` as the molecule, how does the inhibition read?
Answer: 11.7%

Question: Which inhibition does the source give for `Fc1cc(F)nc(NCc2ccccc2)n1` here?
Answer: 8.1%

Question: With `CC(C)c1ccc(N2C(=NC(=O)C3CCCO3)SC3CS(=O)(=O)CC32)cc1` (stereo not given) as the molecule, how does the inhibition read?
Answer: 11.9%

Question: For `CCOc1ccc(C(=O)N2CCC3(CC2)NCCc2[nH]cnc23)cc1OCC`, which inhibition is on record?
Answer: -1.8%

Question: With `O=C(Nc1cccc(Cl)c1)OCCOc1ccccc1` as the molecule, how does the inhibition read?
Answer: -0.9%

Question: `CCN(CC)CCNC(=O)CCN1N=C(c2ccccc2)CCC1=O` was tested. Which inhibition did it give?
Answer: 2.7%

Question: For `CCC1CCCCN1CCCNC(=O)c1ccc(CS(=O)(=O)c2ccccc2C)o1` (stereo not given), which inhibition is on record?
Answer: -7.8%

Question: For `COc1ccccc1-c1csc(-n2ncc(C#N)c2N)n1`, which inhibition is on record?
Answer: 73.9% (active)

Question: How did the inhibition turn out when `COc1ccc(S(=O)(=O)N2CCCC(C(=O)NCC3CCCO3)C2)cc1C` (stereo not given) was run?
Answer: -4.1%

Question: `CC1CCC(NCCNC(=O)c2ccco2)CC1` (stereo not given) was tested. Which inhibition did it give?
Answer: -9.5%

Question: For `O=C(CCC1CCN(Cc2ccc(Cl)cc2)CC1)NC1CC1`, which inhibition is on record?
Answer: -8.1%

Question: For `COCCCNC(=O)Cn1cc(/C=C(\C#N)C(=O)NC2CC2)c2ccccc21`, which inhibition is on record?
Answer: -8.8%

Question: With `CC(=O)COC(=O)C1=NN(c2ccccc2)C(=O)CC1` as the molecule, how does the inhibition read?
Answer: 8.8%

Question: Which inhibition does the source give for `Cc1ccc(N(C(=O)c2snc(C(N)=O)c2N)C(CC(C)C)C(=O)NC2CCCC2)cc1` (stereo not given) here?
Answer: 0.9%

Question: With `CCOC(=O)C1(CCOc2ccccc2)CCN(CC(O)CO)CC1` (stereo not given) as the molecule, how does the inhibition read?
Answer: -7.8%

Question: `CCCn1c2ccccc2c2cnn(CC(=O)NCCCN3CCCC(C)C3)c(=O)c21` (stereo not given) was tested. Which inhibition did it give?
Answer: -8.7%

Question: How did the inhibition turn out when `COC(=O)c1ccnc(/C=N/O)c1` was run?
Answer: 9.3%

Question: `O=C(NCc1c(O)ccc2ccccc12)c1ccccc1` was tested. Which inhibition did it give?
Answer: 2.1%

Question: Which inhibition does the source give for `O=C(Cn1cncn1)N/N=C/c1ccccc1Cl` here?
Answer: -4.5%

Question: `O=C(CSc1nc(-c2ccccc2)nc2c1Cc1ccccc1O2)Nc1ccc(C(=O)O)cc1` was tested. Which inhibition did it give?
Answer: 98.8% (active)

Question: `CCc1nnc(NC(=O)COc2ccc3c(c2)OCO3)s1` was tested. Which inhibition did it give?
Answer: 5.7%

Question: With `Cc1c(CCCN)c2ccccc2n1Cc1ccccc1` as the molecule, how does the inhibition read?
Answer: -12.5%

Question: Which inhibition does the source give for `COC(=O)[C@@]1(Cc2ccc(F)cc2)[C@H]2c3cc(C(=O)N4CCCC4)n(CCc4ccccn4)c3C[C@H]2CN1C(=O)c1ccccc1` here?
Answer: -0.9%

Question: For `Cn1c(=O)[nH]c(=O)c2c1nc(N1CCNCC1)n2Cc1ccccc1Cl`, which inhibition is on record?
Answer: 0.7%

Question: `COc1ccc(-c2csc3ncn(Cc4ccccc4)c(=O)c23)cc1` was tested. Which inhibition did it give?
Answer: -2.5%

Question: For `CCOc1ccc(-n2c(SCC(=O)N3CCc4ccccc43)nnc2-c2c[nH]c3ccccc23)cc1`, which inhibition is on record?
Answer: 83.6% (active)

Question: For `Cc1sc2ncn(CC(=O)N3CCCC(C)C3)c(=O)c2c1S(=O)(=O)N1CCCCC1` (stereo not given), which inhibition is on record?
Answer: 7.1%

Question: For `CCc1ccc2nc(NC(=O)c3ccc4c(=O)[nH]c(CN5CCOCC5)nc4c3)sc2c1`, which inhibition is on record?
Answer: 66.5% (active)

Question: For `Cc1cccc(CSc2[nH]c(=O)ncc2C)c1`, which inhibition is on record?
Answer: 1%

Question: For `O=C(CCCCCN1C(=O)[C@@H]2Cc3ccccc3CN2C1=O)Nc1ccccc1F`, which inhibition is on record?
Answer: 11%

Question: `Cn1c2ccccc2c(=O)c2c(=O)n(C3CCCCCC3)c(C3CCCCC3)nc21` was tested. Which inhibition did it give?
Answer: 95.7% (active)

Question: Which inhibition does the source give for `NC(=O)c1cc2ccccc2o/c1=N\NC(=O)c1ccccc1O` here?
Answer: 98.4% (active)

Question: Which inhibition does the source give for `COc1ccccc1CN1CC(C(=O)NCc2ccc(C)c(F)c2)CCC1=O` (stereo not given) here?
Answer: -6.8%

Question: Which inhibition does the source give for `COCCNC(=O)Cn1nc(-c2ccc(C)cc2)c2ccccc2c1=O` here?
Answer: 2.6%

Question: How did the inhibition turn out when `COC(=O)C1=CN(Cc2ccc(OC)cc2)C=C(C(=O)OC)C1c1ccc(O)c(OC)c1` was run?
Answer: 8.4%

Question: `O=S(=O)(c1ccccc1)N1CCn2c(nc3ccccc32)C1` was tested. Which inhibition did it give?
Answer: -0.8%

Question: With `CCOC(=O)C1=C(N)n2c(s/c(=C\c3ccncc3)c2=O)=C(C(=O)OCC)C1c1ccncc1` (stereo not given) as the molecule, how does the inhibition read?
Answer: 39.4%

From PubChem BioAssay AID1878 (Sanford-Burnham Center for Chemical Genomics, 2009)
